The full list was thinned out, with hits kept by preference.
Pin1 inhibitor: blocks the human prolyl isomerase Pin1; AID 504891; Pin1 FP peptide displacement, HiFluor488, 10 min; Q13526; Potency, µM (doses to about 115 µM), most hits filed as inhibitors; 390,000 compounds, 0.009% hits; active = well fitted inhibition curve with a large enough effect in the polarisation, with a control signal flat, not every such curve was filed as active; inconclusive = small, poorly fitted or top-dose-only effect, or effect the other way, or a change in a side signal; inactive = no such curve, though single readings can be large or run the other way; the % refers to the polarisation
PGK inhibitor: T. brucei PGK inhibition. P07378. PGK/GAPDH coupled, Kinase-Glo luminescence, 60 min. Potency, µM (highest dose often 57.5 µM), actives largely listed as inhibitors. 380,000 compounds, 0.043% hits; note: nearly all actives have a fitted effect of over 60% in size
Target sequence (P07378 whole entry, looked up): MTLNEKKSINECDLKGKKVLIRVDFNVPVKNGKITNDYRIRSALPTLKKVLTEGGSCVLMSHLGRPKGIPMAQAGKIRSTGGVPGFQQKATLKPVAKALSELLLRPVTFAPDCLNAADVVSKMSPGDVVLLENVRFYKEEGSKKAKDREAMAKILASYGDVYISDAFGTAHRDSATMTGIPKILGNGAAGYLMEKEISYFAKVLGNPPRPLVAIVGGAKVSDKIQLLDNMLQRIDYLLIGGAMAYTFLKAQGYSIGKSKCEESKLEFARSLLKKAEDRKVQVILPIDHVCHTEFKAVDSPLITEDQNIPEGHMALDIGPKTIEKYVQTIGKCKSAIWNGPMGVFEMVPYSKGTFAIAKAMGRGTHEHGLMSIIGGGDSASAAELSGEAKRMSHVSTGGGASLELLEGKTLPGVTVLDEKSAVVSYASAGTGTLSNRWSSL
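Luminescent ATP detection (Kinase-Glo Plus) follows a 60-minute room-temperature incubation, with wells lacking PGK as controls. Buffer: 100 mM TEA (pH 7.6), 5 mM MgCl2, 0.01% Tween-20. Coupling enzyme GAPDH (100 nM final) supplies unstable 1,3-BPG in-well.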
Tb PFK inh: T. brucei PFK enzyme inhibition | O15648 | T. brucei PFK, ADP-Glo luminescence | Potency, µM (highest dose often 57.5 µM), hits mostly inhibitors | 330,000 compounds, 0.17% hits | AID 485367; note: nearly all actives have a fitted effect of over 60% in size
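ADP-Glo luminescence quantified ADP after 45 min at room temperature, with 1.25 nM T. brucei PFK, 0.1 mM ATP and 0.5 mM fructose-6-phosphate in pH 8.0 TEA buffer. qHTS titrations up to 57 µM; curves classified by quality.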
PI5P4Ka inh: PI5P4K alpha (human) kinase inhibition. P48426. PI5P4Kalpha enzyme, ADP-Glo luminescence, 60 min; active compounds read low. max response, %. 330,000 compounds, 1.2% hits; active = max response of -50% or lower; inconclusive = between -30% and -50%; inactive = -30% or higher; note: value at the top dose of about 77 µM
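Enzyme plus substrate dispensed, test compounds pinned in, then ATP (5 microM final) added. After 60 min at RT, ADP-Glo reagent 1 for 45 min and reagent 2 for 30 min preceded luminescence imaging.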
PI4K2A inh: blocks human PI4K2A kinase activity. purified PI4K2A, ADP-Glo luminescence, 1 h; active compounds read low. activity change, negative = inhibition, % at 76.9 µM. 420,000 compounds, 0.13% hits. AID 1346378; in the data active = activity change below about -50%; inconclusive = mostly about -30% to -49%
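ADP-Glo luminescence measured ADP generated by PI4K2A enzyme (4 ug/mL before mixing) with 1.2 mM PI substrate (pre-mix) and 300 microM ATP (pre-mix). Tris pH7.5 buffer with MgCl2, Triton X-100; 1 h reaction at ambient temperature.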
Numbers stand for hits; n = inactive; u = inconclusive; x = no result given. Unless noted, calls come from the whole dose curve; as a rule, active = well fitted curve in the direction sought with a large enough effect; inconclusive = small, poorly fitted or top-dose-only effect, or another doubt; inactive = no such curve, though single readings can be large; an effect the other way counts as inactive or inconclusive.

SMILES	Pin1 inhibitor	PGK inhibitor	Tb PFK inh	PI5P4Ka inh	PI4K2A inh
C=CCn1c(=O)[nH]c2cc(C(=O)N3CCN(c4cccc(Cl)c4)CC3)ccc2c1=O	u	n	u	-53	n
COc1cccc(C2c3c(ncn(-c4cccc(C#N)c4)c3=N)Oc3ccc4ccccc4c32)c1 (stereo not given)	n	x	x	x	x
O=C(N/N=C/c1coc2ccc(Cl)cc2c1=O)c1ccc(O)cc1	n	n	n	n	n
CN(C)c1ccc(/C=N/NC(=O)c2ccccn2)cc1	n	u	u	n	-50
O=C(N/N=C/C=C\c1ccco1)c1ccccn1	x	n	n	-55	n
O=[N+]([O-])c1ccc2c(c1)-c1ccccc1C2O (stereo not given)	x	n	x	-69	n
Cc1ccccc1N1CCN(C(=O)CN2C(=O)CC(C)(C)S(=O)(=O)c3ccccc32)CC1	x	x	x	x	n
COc1cccc(C2c3c(ncn(-c4ccccc4Cl)c3=N)Oc3ccc4ccccc4c32)c1 (stereo not given)	n	x	x	x	x
O=S(=O)(c1ccc(C(F)(F)F)cc1)N1CCN(S(=O)(=O)c2ccc3c(c2)OCCO3)CC1	n	x	x	x	x
CC1=NN(c2ccc(C)c(C)c2)C(=O)/C1=C\C=C\c1ccc([N+](=O)[O-])o1	x	n	n	-52	u
COC(=O)c1sccc1NC(=O)Nc1ccc(OC)cc1	n	u	n	u	-57.4
CC(C)CCN(C)C1CCN(C(=O)Nc2ccc(Cl)cc2)CC1	x	x	x	x	n
COc1ccc2cc3[n+](cc2c1O)CCc1cc2c(cc1-3)OCO2	x	x	x	u	-52.3
NC1=NC(=O)/C(=C/c2ccc(-c3ccc(S(N)(=O)=O)cc3)o2)S1	u	n	n	n	n
CN(C)[C@@H]1CCN(c2ccc3c(c2)O[C@@H]2CCN(C2)S3(=O)=O)C1	x	x	x	x	n
O=C(Cc1cccs1)Nc1nnc(SCC(=O)NC2CCCCC2)s1	u	n	n	n	n
CC(C)CNC(=O)OCc1cn(Cc2ccc(F)c(F)c2)nn1	x	x	x	x	n
Cc1nn(-c2ccc3ccccc3c2)c(=O)c2ccccc12	n	n	n	n	n
S=C(NNC(=S)Nc1ccccc1)Nc1ccccc1	n	n	n	n	n
COc1cccc(C2C(C#N)=C(NC(=O)NCc3ccccc3)Oc3ccc4ccccc4c32)c1 (stereo not given)	n	x	x	x	x
N#Cc1cccc(OC2=NS(=O)(=O)c3ccccc32)c1	n	x	x	x	x
COC1=CC(=O)c2c(ccc3ncnc(N)c23)C1=O	x	u	x	n	-58
Cc1cc(C)c2nc(N3C(=O)C(O)=C(C(=O)c4ccco4)C3c3ccco3)sc2c1 (stereo not given)	x	n	n	-53.4	n
CC[C@H](C)/C=C/C1=CC2=C(Cl)C(=O)[C@@]3(C)OC(=O)C(C(=O)[C@H](C)[C@@H](C)O)=C3C2=CO1	u	n	x	-81	u
O=C(CNS(=O)(=O)c1ccccc1)N1CCN(c2ccccn2)CC1	x	x	x	x	n
SMILES	Pin1 inhibitor	PGK inhibitor	Tb PFK inh	PI5P4Ka inh	PI4K2A inh
COc1ccc(OC)c(S(=O)(=O)NCCCn2ccnc2)c1	n	n	n	n	n
N#CN1CCC(N[S+](=O)([O-])c2cccc(F)c2)CC1	n	x	x	x	x
COc1ccc(C(=O)COC(=O)c2cccnc2Cl)c(OC)c1	u	n	n	-74.5	n
Cn1c(N)c(C(=O)COC(=O)C2Cc3ccccc3CN2S(C)(=O)=O)c(=O)n(C)c1=O (stereo not given)	x	n	x	-60.6	n
COc1ccc(-n2c(SCC(=O)N3CCCC3)nnc2-c2ccncc2)cc1	x	x	x	x	n
Cc1cccc(C(=O)N/N=C/c2coc3ccccc3c2=O)c1	n	n	n	u	n
CCOc1cc(/C=C(/C#N)C(=O)Nc2ccc(O)cc2)cc(Br)c1O	u	n	n	-71	n
O=C(COc1ccc(Cl)cc1Cl)Nc1ccc(C(=O)Nc2ccccc2C(=O)O)cc1	x	n	n	-57	n
OCC1O[C@H]([S-])[C@H](O)[C@@H](O)[C@@H]1O.[Au+] (stereo not given in full)	x	x	x	x	-55
O=C(N/N=C\C=C\c1ccco1)c1cc(-c2ccc3ccccc3c2)n[nH]1	u	x	n	-68	u
O=C(COc1ccccc1C(=O)N/N=C\c1ccc(O)c(O)c1)N/N=C/c1ccc(O)c(O)c1	u	2.2µM	u	-73	n
Cc1nc(C)c(-c2csc(Nc3ccc(C(=O)O)c(O)c3)n2)s1	u	n	n	-72	n

Compound activity as filed in PubChem.
